# Source: the OligoGym collection
# Target: KIAA0564
# Experiment: pooled miR-30 sensor sort-seq; sequence = guide strand
# Details: shRNA
# Also: reference of the scale not given here.
row,Sequence,sensor-assay potency score (higher = more potent)
1,ATCAACAGTAACAACACCGCTT,0.22
2,TAGAACATCCAGCACAGTCAGG,-1.28
3,TCTTTGTAGAACACCAGCCAGT,-0.952
4,TTGTGGAGGAGTAACATCTTTT,-1.09
5,TTTTTCTTTGTAGAACACCAGC,-1.28
6,TAAACATATATCTTTAACCATG,-1.59
7,TTAACCTTTGCAATACAGCAAG,-0.99

# Target: KIAA0664
# Experiment: as above
# Details: shRNA
row,Sequence,sensor-assay potency score (higher = more potent)
1,TTGAAGGTCGGGCTGATCTGGT,-0.0579
2,TTTCTTCTGCAGCACAGCGAAG,-1.66
3,TTGAGCACGTCCTCCTCGGTGA,-0.45
4,TTGGAGACCAGCTCGTCGGCGG,-0.677
5,TACGTCTTGAAGATGTGCTTGG,0.188
6,TTGACGTGCTTGACCACGGGGA,-0.0674
7,TTCTTCTTGAAGGTCGGGCTGA,-0.121
8,TGCATCTTGGTCTCCTCGCTGG,-0.849
9,TTTTCTTCTGCAGCACAGCGAA,-0.902
10,TTGCTCTCGTAGACTCGGGCGA,-0.673
11,AAGTTCTTCTTGAAGGTCGGGC,-0.0493
12,TTGCACTCGACCGAGGAGCAGA,-0.997

# Target: KIAA0930
# Experiment: as above
# Details: shRNA
row,Sequence,sensor-assay potency score (higher = more potent)
1,TTCTTCATCTCAGCGATCCGGT,-0.0677
2,TTGCTGTACTTGTAGAAGCCAA,-0.811
3,TTCTTGAGCGCCTCGTAGCGGA,-0.914
4,TAAGTGTGCATAGAGAAGGAAG,-1.42
5,TTCTCCATGAAGTAGGTGGAGA,-1.12
6,AAGTAGGTGGAGAACATCCAAG,-1.37
7,TTCAGCTTCAGCCAGGACCCGA,-1.04
8,AAAAGCATGTCGTCCTGCCGGG,-0.426
9,TTATGGATGTGAATGTCCCCGC,-0.555
10,ATAGAAAAGCATGTCGTCCTGC,0.0437
11,TCACCTGTAGACACTCGGCTGA,-0.216
12,TTTGTCACTAGCCACCAGCTCC,-0.835

# Target: KIAA1217
# Experiment: as above
# Details: shRNA
row,Sequence,sensor-assay potency score (higher = more potent)
1,TTTCTCGATAGACACTGCCCTG,-1.06
2,TAGTGATCCAGATTTTGCCTTT,-0.121
3,TTTTTTTAAATGTAACTCCGAC,-0.293
4,TTTGCTTGAACTTCCATTCTGT,0.925
5,TGAACTTCCATTCTGTGCCTTG,0.302
6,TTTTTGTCTCTCTTGCTCCACT,-0.52
7,TTCTTCAATGAACAAGCTCTGC,-0.544
8,TTTCCCATTATAGTGATCCAGA,-1.06
9,TTCTCGATAGACACTGCCCTGT,-0.436
